Compound activity deposited in PubChem by National Center for Advancing Translational Sciences (NCATS).
KDM5B inh: KDM5B demethylase inhibition; KDM5B demethylase, FDH-coupled NADH fluorescence (FDH is formaldehyde dehydrogenase); 220,000 tested, 2.6% active; Potency, µM (top dose mostly 57.7 µM), actives largely listed as inhibitors; further: potency means the concentration at half of the fitted maximal effect; 0% is about no effect; nearly all actives have a fitted effect of over 70% in size
Target sequence (Q9UGL1 whole entry, looked up): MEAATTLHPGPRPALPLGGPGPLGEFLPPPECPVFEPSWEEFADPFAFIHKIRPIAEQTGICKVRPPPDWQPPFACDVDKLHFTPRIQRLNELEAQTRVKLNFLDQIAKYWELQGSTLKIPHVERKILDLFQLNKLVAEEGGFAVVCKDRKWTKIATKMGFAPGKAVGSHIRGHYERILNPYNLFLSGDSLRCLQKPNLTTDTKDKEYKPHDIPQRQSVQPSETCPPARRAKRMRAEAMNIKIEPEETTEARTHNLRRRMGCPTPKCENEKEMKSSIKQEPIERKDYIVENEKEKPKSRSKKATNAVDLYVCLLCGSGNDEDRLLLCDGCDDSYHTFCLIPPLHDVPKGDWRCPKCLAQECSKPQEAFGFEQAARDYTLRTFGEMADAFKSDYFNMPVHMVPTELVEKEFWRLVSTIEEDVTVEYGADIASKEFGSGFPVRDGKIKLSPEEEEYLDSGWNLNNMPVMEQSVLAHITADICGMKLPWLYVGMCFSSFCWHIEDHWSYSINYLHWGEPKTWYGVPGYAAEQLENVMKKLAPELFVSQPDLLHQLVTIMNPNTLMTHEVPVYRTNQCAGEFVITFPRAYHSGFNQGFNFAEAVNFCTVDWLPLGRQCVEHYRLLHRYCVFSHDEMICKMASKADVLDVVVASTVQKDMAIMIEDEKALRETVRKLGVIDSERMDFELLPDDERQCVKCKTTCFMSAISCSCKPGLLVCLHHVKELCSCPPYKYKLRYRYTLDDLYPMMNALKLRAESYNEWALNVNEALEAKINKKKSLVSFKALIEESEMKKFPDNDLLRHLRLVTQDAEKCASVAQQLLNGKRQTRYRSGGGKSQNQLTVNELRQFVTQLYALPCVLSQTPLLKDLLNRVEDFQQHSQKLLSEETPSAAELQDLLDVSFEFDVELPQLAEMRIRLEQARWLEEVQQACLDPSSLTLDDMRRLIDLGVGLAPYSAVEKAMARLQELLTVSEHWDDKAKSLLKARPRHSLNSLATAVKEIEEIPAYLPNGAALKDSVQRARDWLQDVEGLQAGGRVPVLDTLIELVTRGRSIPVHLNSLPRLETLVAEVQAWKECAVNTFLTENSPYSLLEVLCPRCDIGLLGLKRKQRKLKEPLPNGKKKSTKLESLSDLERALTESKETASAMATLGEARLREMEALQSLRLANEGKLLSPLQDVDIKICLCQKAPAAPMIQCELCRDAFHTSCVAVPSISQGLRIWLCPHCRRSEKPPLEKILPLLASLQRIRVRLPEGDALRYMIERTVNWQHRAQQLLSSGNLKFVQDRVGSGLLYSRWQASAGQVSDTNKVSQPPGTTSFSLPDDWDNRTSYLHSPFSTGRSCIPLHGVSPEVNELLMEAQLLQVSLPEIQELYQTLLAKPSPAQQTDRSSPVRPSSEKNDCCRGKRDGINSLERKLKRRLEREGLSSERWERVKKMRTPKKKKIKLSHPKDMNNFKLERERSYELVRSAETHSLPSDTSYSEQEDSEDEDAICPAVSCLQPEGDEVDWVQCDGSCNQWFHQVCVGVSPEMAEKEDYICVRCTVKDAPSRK
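KDM5BΔAP (200 nM final) in 50 mM HEPES pH 7.5, 0.01% Tween-20 was preincubated 10 min at RT with compound over a concentration range. Substrate mix (H3K4me3 12.5 µM, α-KG 25 µM, Fe²⁺, ascorbate, NAD⁺, FDH) was added, and NADH fluorescence change over 30 min gave dose-response curves.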
IP6K1 inh: blocks human inositol hexakisphosphate kinase 1; Q92551; IP6K1 kinase, ADP-Glo luminescence, 2 h; hits give low values; activity change, % (series mostly up to about 58 µM); 140,000 tested, 0.81% active; AID 1645851; in the data active means activity change below about -25%; further: on the % scale 0 is the no-effect control and ±100 the full control effect
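ADP-Glo luminescence measures ADP made by human IP6K1 during a 2 h RT reaction with ATP/IP6 (mix at 1.3 mM/130 uM); top library doses 57.5 and 19.1 uM final.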
SNCA expr inh: SNCA gene expression inhibition | HEK-293 SNCA-luciferase knock-in, luminescence, 24 h | Potency, µM (series often up to 57.2 µM), without a hit: at the highest dose activity change, negative = inhibition, actives largely listed as inhibitors | 140,000 tested, 0.17% active | AID 1671194;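 further: potency means the concentration at half of the fitted maximal effect; plate controls were DMSO cells for no effect and cell-free wells for full effect; nearly all actives have a fitted effect of over 45% in size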
SNCA viab count: cell viability loss counter-screen; Potency, µM (top dose mostly 57.1 µM), for inactives: at the top dose activity change, negative = cytotoxicity, most hits filed as cytotoxic; 150,000 tested, 0.12% active; HEK-293-SNCA-luc viability, GF-AFC fluorescence, 24 h;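 further: potency means the concentration at half of the fitted maximal effect; 0% = DMSO-treated cells and -100% = medium-only wells without cells; nearly all actives have a fitted effect of over 30% in size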
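HEK-293-SNCA-luc cells (1500/well) plated 24 h, then exposed 24 h to a dilution series; GF-AFC added 30 min at 37C, fluorescence 405/540 nm; normalised to medium-only and DMSO wells, Hill fit.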
* hit, by the source's call; i = inactive; ? = inconclusive; . = no result given; [ ] = another dose, or the depositor's remark. A selection: hits, their analogues and other compounds. The true share with any hit is near 3%. Unless noted, the call rests on the fitted dose curve; in most records, active means well fitted curve in the direction sought with a large enough effect; inconclusive means small, poorly fitted or top-dose-only effect, or another doubt; inactive means no such curve, though single readings can be large; an effect the other way counts as inactive or inconclusive.

SMILES | KDM5B inh | IP6K1 inh | SNCA expr inh | SNCA viab count
COc1ccccc1-c1nc2nccc(-c3cc(OC)c(OC)c(OC)c3)n2n1 | 25.1µM* | 7.4 | 32.1% | 5.9%
Cc1ccc(NC(=O)Cn2ccn3nc(-c4ccccc4)c(CO)c3c2=O)c(C)c1 | 31.6µM* | -2.1 | -17.7% | 4.4%
COCCNc1ccc2nnc(-c3ccccn3)n2n1 | ? | 2.6 | -16.9%[87.6 µM] | 9.1%[87.6 µM]
CN1CCCC2(C1)CN(Cc1cccnc1)c1ccc(C(=O)NCc3cccs3)cc12 (stereo unspecified) | i | 13.8 | -0.7%[87.6 µM] | 2.2%[87.6 µM]
Cc1noc(C)c1Cc1ccc(C(=O)NCCc2noc(-c3ccccc3)n2)o1 | . | 18.9 | 22.6% | 8.6%
CN(C)c1ccc2ncc(Nc3ccc(Cl)cn3)n2n1 | 35.5µM* | -12.3 | 5.8%[87.6 µM] | 5.9%[87.6 µM]
Cc1nn(-c2ccccc2)c(OC(=O)c2ccccc2Br)c1S(=O)(=O)c1ccccc1 | ? | -22.6 | 23.7% | 19.6%
COc1ccc(-c2cnc3[nH]cc(CC(=O)Nc4cccc(N(C)C)c4)c3c2)cc1 | ? | -20.0 | 27.1%[87.6 µM] | -27.9%[87.6 µM]
CC(=O)Nc1ccc(NC(=O)CCNc2c(-c3ccc(F)cc3)nc3cnccn23)cc1 | 28.2µM* | 2.6 | -3.9% | 27.4%
O=c1c2nc(-c3ccccc3)ccc2ncn1-c1ccc(F)cc1F | ? | 2.0 | 18.2%[87.6 µM] | -21.5%[87.6 µM]
Cc1ccc(-c2cc(N3CCCN(C(=O)CCc4ccccc4)CC3)n[nH]2)cc1C | 15.8µM* | -4.9 | ? | ?
COc1cccc(-c2cc3c(=O)n(CC(O)c4ccccc4)ccn3n2)c1 (stereo unspecified) | 28.2µM* | 0.0 | 44.0% | -14.4%
CCOC(=O)c1ccccc1NC(=O)Cn1c(N(C)Cc2ccccc2)nc(C)cc1=O | 15.8µM* | 11.6 | -3.1% | 10.4%
Oc1ccc(-c2nc(C3CC3)nc3c2CN(CC2CC2)CC3)cc1 | . | 19.7 | -23.2%[87.6 µM] | -13.7%[87.6 µM]
CN(C)C[C@@H]1CN(c2ccccn2)C[C@H]1NC(=O)CC1=CCCCC1 | 31.6µM* | -2.9 | 1.1% | -9.3%
Cc1cn2nc(C(=O)Nc3ccccc3C)cc2c(N2CCSCC2)n1 | 35.5µM* | -7.3 | 28.9% | ?
CC(C)CC(=O)NCC(=O)N1CCN(c2ccccn2)CC1 | 25.1µM* | 10.8 | 34.3% | 1.3%
CCS(=O)(=O)c1ncc(Cl)c(C(=O)N2CCN(c3cccc(Cl)c3)CC2)n1 | i | -5.6 | 2.24µM* | 3.55µM*
Cn1nc(C2CCCN2)c2c(C(=O)NCc3ccc(F)cc3)cc(C3CC3)nc21 (stereo unspecified) | 79.4µM* | 0.2 | 19.2% | -5.8%
COCc1nc2nccc(-c3ccc(OC)cc3F)n2n1 | 28.2µM* | -3.5 | -8.8% | 12.8%
COc1cc(-c2ccnc3nc(Cc4cc(F)cc(F)c4)nn23)cc(OC)c1OC | 15.8µM* | -2.5 | 17.9% | -5.7%
C[S+](=O)([O-])Nc1cccc(-c2cc3c(ccn3Cc3ccncc3)c(N3CCOCC3)n2)c1 | 3.16µM* | -20.2 | -7.0% | 1.3%
Cc1ccoc1C(=O)N[C@@H]1CN(c2ncccn2)C[C@H]1CO | 25.1µM* | 5.5 | -2.8% | -2.3%
O=C(NC1CCCN(c2ccnc3ccnn23)C1)c1ccc(Cl)cc1 (stereo unspecified) | . | 14.0 | -17.6% | -28.0%
CNC(=O)c1ccc2c(c1)n(Cc1ccc(OC)cc1)c(=O)c1ccnn12 | i | 9.0 | 45.6% | 9.6%
SMILES | KDM5B inh | IP6K1 inh | SNCA expr inh | SNCA viab count
COCCN1CC2(CCC1=O)CCN(c1nc(C(C)C)ccc1C#N)CC2 | 28.2µM* | -0.7 | ? | 0.6%
Cc1nn(-c2ccccc2)c2c1C(C)N(CC1CN(C(=O)c3ccc4c(c3)OCO4)C1)C2=O (stereo unspecified) | . | -4.0 | . | .
COc1ccc(-c2nnc(C[C@@H]3C[C@@H](C(C)C)[C@H](CN4CCN(c5ncccn5)CC4)C=C3C)o2)cc1 | ? | 18.0 | ? | ?
COc1ccc(CCc2nc3nccc(-c4ccc(OC)cc4F)n3n2)cc1 | 22.4µM* | 1.1 | -24.1% | -6.1%
COc1ccccc1-c1ccc(CN2CCC(NC(=O)c3ccc(C(F)(F)F)cc3)C2)cc1 (stereo unspecified) | . | 28.0 | . | .
O=C(NCCc1cnc[nH]1)c1ccc2nc(-c3ccc(F)cc3)cn2c1 | 31.6µM* | 10.1 | 47.2% | -11.7%
OCCC1CN(c2cc(C(F)(F)F)ccn2)CCN1CC1CCCCC1 (stereo unspecified) | 22.4µM* | 6.5 | 28.1% | 2.5%
COc1ccc(-c2nnc3ccc(NCC(C)C)nn23)nc1 | 35.5µM* | -16.1 | -2.7%[87.6 µM] | -11.2%[87.6 µM]
CN(C)C(=O)N1CCN(Cc2ccccc2-c2ccccc2F)CC1 | . | 0.6 | 1.8% | -0.6%[12.5 µM]
O=C(c1nc(-c2cccc(C(F)(F)F)c2)c2cnccn12)N1CCN(c2ncccn2)CC1 | 28.2µM* | 0.0 | 18.7% | -7.1%
Cc1cccc(NS(=O)(=O)c2nnc(NC(=O)c3cccc(C)c3)s2)c1 | i | 4.0 | 9.2% | 2.0%
O=C(NCC(=O)N1CCN(c2ccccn2)CC1)c1cncc(Br)c1 | ? | 2.8 | 0.8% | 10.3%
CC(C)CNC(=O)c1cc(C2CC2)nc2c1c(C1CCCN1)nn2C (stereo unspecified) | 79.4µM* | 0.0 | 14.7% | 8.1%
COc1ccccc1Nc1ccnc(N2CCC(C(=O)NCc3cccs3)CC2)n1 | . | 12.2 | ? | -15.3%
CC(=O)NCc1ccc(S(=O)(=O)N2CCN(c3ccccn3)CC2)cc1 | i | . | . | .
CN(C)C[C@@H]1CN(c2ccccn2)C[C@H]1NC(=O)CCn1cccn1 | ? | 17.9 | -3.9% | 12.5%
CN1C(=O)N[C@@H](Cc2c[nH]c3c(Cl)cccc23)C1=O | . | -3.5 | . | -30.4%
O=C(NCc1ccc(F)cc1F)C1CCCCN1Cc1ccc(-c2ccsc2)cc1 (stereo unspecified) | . | 3.7 | -16.6% | -5.2%
COc1ccc(OCC(O)CN2CCC(=O)N(Cc3ccccc3)Cc3cc(OC)ccc32)cc1 (stereo unspecified) | . | 8.9 | . | .
Cc1ccc([S+](=O)([O-])NC2CCN(c3ccc4nnc(C5CC5)n4n3)C2)cc1 (stereo unspecified) | . | 2.2 | . | .
COc1cc(SC)ccc1C(=O)Nc1ccc(S(=O)(=O)Nc2nccc(C)n2)cc1 | i | 0.8 | 30.7% | 2.4%
Cc1noc(C)c1-c1cc(-c2ccc(CO)cc2)cn2cncc12 | 35.5µM* | -15.7 | 7.2%[87.6 µM] | -6.2%[87.6 µM]
O=C1CC(c2ccccc2)N(C(=O)CNC(=O)c2c[nH]c3ccccc23)CCCCCN1 (stereo unspecified) | 28.2µM* | -4.7 | 76.9% | -2.7%
Cc1nn2c(c1-c1ccccc1[S+](C)(=O)[O-])N(CCCc1ccccc1)CCC2 | 25.1µM* | 24.1 | ? | ?
CN1CCC(NC(=O)c2ccc3c(c2)n(Cc2ccc(F)cc2)c(=O)c2ccnn23)CC1 | 28.2µM* | 4.3 | 7.1% | ?
COc1cccc(-c2cc3c(=O)n(CCNC(=O)c4ccccn4)ccn3n2)c1 | 31.6µM* | -10.5 | 35.7% | -4.2%
CC1(CCCCN2CCOCC2)COc2ccc(C(=O)Nc3ccc4[nH]ccc4c3)cc2N1 (stereo unspecified) | i | 1.7 | ? | 1.2%
O=C1Nc2ccc(-c3ccccc3)cc2C(=O)N2CCN(C(=O)c3cccc(F)c3)C[C@H]12 | 28.2µM* | -6.1 | 2.9%[87.6 µM] | -1.0%[87.6 µM]
COc1ccccc1-c1cccc(CN2CCCC(C(=O)NC(C)C)C2)c1 (stereo unspecified) | . | -2.1 | -18.4% | 3.9%
